Our source for the INHIBITION values is ChEMBL document CHEMBL4513216, “Probing the Open Global Health Chemical Diversity Library for Multistage-Active Starting Points for Next-Generation Antimalarials” (ACS Infect Dis, 2020).

The whole screen tested about 65,000 compounds, of which about 2,100 (3.2%) showed an effect of 50% or more. The median lay at about -52%. Many of the other results were omitted from the sample, so strong results are more common in it than they were.

The subject of the assay is Plasmodium falciparum. The experiment in a line: Screen against P. falciparum Asexual Blood Stage (ABS), at 5uM. Format: functional, Dd2. The following applies: tested at 5 uM.
Take `Cc1cn2c(n1)CCC(NC(=O)CCCOCc1ccccc1)C2` (stereo unspecified): the INHIBITION is listed as -45.8%.

As for `Cc1ccsc1C(Cc1ccccc1)NC(=O)CNC(=O)C1CC1` (stereo unspecified), the INHIBITION amounted to 69.9%.

In the case of `COCC1CN(C(=O)Cc2ccccn2)Cc2ncnn2C1` (stereo unspecified), the INHIBITION was -70.5%.

As to `Cc1cc(CC(C)Nc2ncc(C)c(N(C)C)n2)[nH]n1` (stereo unspecified), the INHIBITION is recorded as -13.9%.

For the compound `CC(C)N1CC[C@H]2[C@H](C[C@@H](Cn3cccn3)N2c2nccs2)C1`, the INHIBITION is reported as 66.3%.

Regarding `COc1ccc(C(C)NCc2c[nH]nc2C)cc1Br` (stereo unspecified), the INHIBITION was 20.5%.

Consider `CNC(=O)[C@H]1C[C@H]2CN(C(=O)NC(C)C)C[C@@H]1O2`, for which the INHIBITION is on record as -50%.

For the compound `CC(NC(=O)Cn1cc(-c2ccccc2)cn1)C1CC1` (stereo unspecified), the INHIBITION was -158%.

Consider `Cc1cnc(NC(=O)c2csc(NCC(C)C)n2)s1`, for which the INHIBITION is given as -175%.

For the compound `CC(=O)NCC(=O)N1Cc2nccn2CC(COc2cccnc2)C1` (stereo unspecified), the INHIBITION is -98.1%.

Take `c1ccc(N2CCC(NCCc3ccc(-n4cccn4)cc3)CC2)nc1`: the INHIBITION was 39.6%.

As to `CC(C)NC(=O)C1CCC2(CCN(Cc3cnn(C)c3)CC2)CO1` (stereo unspecified), the INHIBITION was determined as -63.9%.

Consider `CSc1cccc(NC(=O)N2CCC3(CCC(=O)N(C4CC4)C3)CC2)c1`, for which the INHIBITION is on record as -19.6%.

As for `CN(CCn1cccn1)S(=O)(=O)c1ccc(C#N)cc1`, the INHIBITION is reported as -48.4%.

On to `COc1ccccc1C(=O)Nc1ccc(OC2CCN(C)CC2)cc1`, for which the INHIBITION was determined as 64.2%.

Turning to `NC1CCCCN(Cc2cc(C3CCCCC3)no2)C1` (stereo unspecified), the INHIBITION is listed as 62%.

For `Cc1nc2cc(C3CCN(Cc4ccccc4F)C3)nn2c(O)c1C` (stereo unspecified), the INHIBITION turned out to be 50.3%.

As to `Cc1noc(CN2CCOC(CN(C)C)C2)n1` (stereo unspecified), the INHIBITION is recorded as -84.3%.

`Cc1cc(N(C)CCCn2cccn2)nc(N)n1`: the INHIBITION came out at 26.7%.

As for `Cc1ccc(C2CN(c3nnc(C(F)F)s3)CCO2)c(C)c1` (stereo unspecified), the INHIBITION was -42.4%.

For `CCCNC(=O)C1CCCN(c2ccc3nncn3n2)C1` (stereo unspecified), the INHIBITION came out at -47.2%.

`Cc1cc(F)ccc1CN1CCCC(O)(CN2CCCC2)C1` (stereo unspecified): the INHIBITION was found to be 66.7%.

As to `CC(NCC(N)=O)c1c(F)cccc1Cl` (stereo unspecified), the INHIBITION is -21.3%.

On to `CC(C)CC(NCc1cccs1)c1ccccn1` (stereo unspecified), for which the INHIBITION is listed as -21.4%.

Take `Cc1cc(C)cc(CN2CCC3(CC2)CC(Nc2ncccn2)CO3)c1` (stereo unspecified): the INHIBITION turned out to be 60.2%.

Turning to `Cc1ccc(NC2CCN(C(=O)c3ccc(Cl)o3)CC2)nn1`, the INHIBITION is -6.11%.

With `CCc1nccn1CC(=O)Nc1cccc(N2CCCC2)c1`, the INHIBITION is given as -50.9%.

For `CCC(CNC(=O)c1cncc(Br)c1)N1CCc2ccccc2C1` (stereo unspecified), the INHIBITION is recorded as 66.9%.

As to `N#CCCN(CCC#N)Cc1ccc(Br)c2cccnc12`, the INHIBITION was -103.4%.

Consider `O=C(O)c1ccc(CC2CCN(Cc3ccc(-c4cc[nH]n4)o3)C2)cc1` (stereo unspecified), for which the INHIBITION amounted to -200%.

Take `Cc1cccn2cc(CNCc3cccc4c3OCCCO4)nc12`: the INHIBITION turned out to be 53.7%.

For `CC(C)c1nnc(NC(=O)NCc2cccnc2NCCN(C)C)s1`, the INHIBITION is on record as -89.9%.

For the compound `COc1ccc(F)c(CN2CCCC3(CCN(C(=O)CSC)C3)C2)c1` (stereo unspecified), the INHIBITION is on record as -63.5%.

`CCc1ccc(S(=O)(=O)N2Cc3c(CN(C)C)nn(C)c3C2)cc1`: the INHIBITION was found to be 63.9%.

Take `Cc1ccc(CN(CCCn2ccnc2)Cc2c[nH]cn2)s1`: the INHIBITION is on record as 21.2%.

As to `CS(=O)(=O)C1(C(=O)NC2CCc3nccn3C2)CCCC1` (stereo unspecified), the INHIBITION was determined as -105%.

In the case of `CC(O)(CN1CCN(CCO)CC1)c1cccc(C(F)(F)F)c1` (stereo unspecified), the INHIBITION is 45.7%.

Take `C[C@H](O)CNc1cc(-c2ccncc2)ncn1`: the INHIBITION was -170%.

Turning to `Cc1cc(CN2CCc3c(CNc4ncccn4)cncc3C2)oc1C`, the INHIBITION came out at 0.619%.

For the compound `CN([C@@H]1CC[C@@H](N2CCCC2)[C@@H]1O)S(=O)(=O)c1ccccc1`, the INHIBITION turned out to be 51.6%.

Regarding `CC1CN(C)CCN1C(=O)c1ccn(-c2cccc(F)c2)n1` (stereo unspecified), the INHIBITION is listed as -38.4%.

With `CC(C)c1noc(CCCC(=O)N2CCN(S(C)(=O)=O)CC2)n1`, the INHIBITION was -41.7%.

As to `COCCN1CC[C@@H]2OC[C@H](C(=O)N(C)Cc3ccccn3)C[C@@H]2C1`, the INHIBITION was 11.1%.

As for `CC1CCCCN1C(=O)CCc1nnc(-c2ccccc2)o1` (stereo unspecified), the INHIBITION worked out at -26.9%.

As to `Cn1cnc2c1CCN(CC(O)c1ccc3c(c1)OCCO3)C2` (stereo unspecified), the INHIBITION is reported as -106%.

Regarding `CCOc1ccccc1C1CCCN1` (stereo unspecified), the INHIBITION is listed as -8.92%.

`CCOc1cc(C(=O)N2CCCC2)cc2occc12`: the INHIBITION is reported as -69.7%.

In the case of `CC(=O)NCCC(=O)NCC1(c2c(F)cccc2F)CCCC1`, the INHIBITION is on record as -77.3%.

Regarding `Cc1nn(C)c(Cl)c1C1CCCN1CC(=O)NCc1ccco1` (stereo unspecified), the INHIBITION was found to be -24.5%.

On to `CCN1CCC2(C=C(C(=O)N(C)C)c3ccccc32)CC1`, for which the INHIBITION was determined as -0.272%.

In the case of `COCCNC(=O)C1(Cc2ccccc2-c2ccncc2)CCOCC1`, the INHIBITION was -10.1%.

As for `COCc1ncn2c1CN(C(=O)Nc1cccc(OC)c1)CC2`, the INHIBITION is on record as -101%.

`COC(=O)c1c(Cl)c(C)nc2onc(C)c12`: the INHIBITION is given as -117%.

With `Cn1cc(C[C@H]2[C@H](O)CCN2C(=O)c2ccsc2)cn1`, the INHIBITION was -51.7%.

On to `Cc1nn(C)c(C)c1-c1cc(-c2cc(CC(=O)O)cs2)nc(N)c1C#N`, for which the INHIBITION worked out at -66.5%.

Take `Cc1nc(C)c(S(=O)(=O)NC(=O)c2sccc2C)s1`: the INHIBITION was -118%.
